Screening data (PubChem BioAssay)
PI4K2A inh – qHTS for small molecular inhibitors of PI4K2A | 420,000 tested, 0.13% active | Phosphatidylinositol 4-kinase type 2-alpha (Homo sapiens), Q9BTU6 | activity change, negative = inhibition, % at 76.9 µM | purified PI4K2A, ADP-Glo luminescence, 1 h; stronger effect = lower value; in the data active = activity change below about -50%; inconclusive = mostly about -30% to -49%
Target sequence (Q9BTU6 whole entry, looked up): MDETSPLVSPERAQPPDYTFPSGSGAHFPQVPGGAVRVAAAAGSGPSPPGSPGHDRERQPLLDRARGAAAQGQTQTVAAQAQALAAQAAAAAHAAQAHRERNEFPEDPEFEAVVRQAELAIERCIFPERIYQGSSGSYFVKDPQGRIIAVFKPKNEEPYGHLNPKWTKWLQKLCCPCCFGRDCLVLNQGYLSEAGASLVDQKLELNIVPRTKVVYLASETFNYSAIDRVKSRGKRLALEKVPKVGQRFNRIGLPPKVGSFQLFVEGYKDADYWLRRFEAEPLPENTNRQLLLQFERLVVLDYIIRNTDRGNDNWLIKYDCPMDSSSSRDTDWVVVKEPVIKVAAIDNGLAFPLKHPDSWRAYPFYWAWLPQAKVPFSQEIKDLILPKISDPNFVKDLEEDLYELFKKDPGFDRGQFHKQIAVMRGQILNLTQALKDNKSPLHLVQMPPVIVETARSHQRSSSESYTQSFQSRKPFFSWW
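ADP-Glo luminescence measured ADP generated by PI4K2A enzyme (4 ug/mL before mixing) with 1.2 mM PI substrate (pre-mix) and 300 microM ATP (pre-mix). Tris pH7.5 buffer with MgCl2, Triton X-100; 1 h reaction at ambient temperature.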
D3 antag – qHTS of D3 Dopamine Receptor Antagonist: qHTS; D3R cells, DiscoveRx beta-arrestin luminescence, antagonist mode; stronger effect = lower value; 360,000 tested, 2.5% active; D(3) dopamine receptor (Homo sapiens), P35462; max response, negative = inhibition, %; in the data active = max response below about -50%; inconclusive = no clear call, values can overlap the other calls
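Cells plated overnight at 1500 cells/well, then exposed to library compounds with dopamine controls for 90 minutes at 37 degrees C. DiscoveRx reagent added for 30–60 minutes at room temperature; luminescence read, quantitative HTS format.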
LDHA block – qHTS assay for inhibitors of human lactate dehydrogenase. 480,000 tested, 0.15% active. AID 1347041, 2019. activity change, % (values are at about 110 or 230 µM). L-lactate dehydrogenase A chain (Homo sapiens), P00338. purified LDHA, NADH/diaphorase-resazurin fluorescence; stronger effect = lower value; in the data active = activity change below about -30%; inconclusive = mostly about -25% to -30%
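Resorufin fluorescence (ex540/em590), read at 0 and 20 min after diaphorase/resazurin addition, reports the NADH left after a 5 min room-temperature reaction of 2 nM human LDH5 with 0.06 mM NADH and 0.2 mM pyruvate.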
D3 ag – qHTS of D3 Dopamine Receptor Agonist: qHTS. D(3) dopamine receptor (Homo sapiens), P35462. D3R DiscoveRx beta-arrestin cells, luminescence, 90 min. max activation, %. 410,000 tested, 0.58% active. AID 652048, 2013; in the data active = max activation above about 30%
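Cells at 1500/well, incubated overnight, then treated with pinned compounds (dopamine as control) for 90 min at 37 degrees C. DiscoveRx reagent added for 30 - 60 minutes at room temperature; luminescence read.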
pAkt inh – HTS Assay for Inhibitors of Akt Phophorylation: Primary Screen; activity change, % for hits at 50 µM; 360,000 tested, 0.32% active; Neuro2A IGF-stimulated pAkt S473 HTRF, 20 min; stronger effect = lower value; in the data active = activity change below about -80%; inconclusive = mostly about -51% to -80%
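Neuro2A cells (4,500/well, DMEM with 0.5% FBS) were treated with compound at a single 50 µM final concentration, stimulated with 6 nM IGF for 20 min at 37 °C, and lysed. Phospho-Akt Ser473 was read by HTRF as 665/615 ratio ×10^4.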
RGS4 inhibitor – Inhibitors of Regulator of G Protein Signaling (RGS) 4: qHTS. Potency, µM (highest dose often 114 µM), hits mostly inhibitors. AID 504845, 2011. Transcreener GDP fluorescence polarization, RGS4-accelerated GTP hydrolysis. 390,000 tested, 0.039% active; active = well fitted inhibition curve with a large enough effect; inconclusive = small, poorly fitted or top-dose-only effect; inactive = no such curve, though single readings can be large or run the other way; note: nearly all actives have a fitted effect of over 75% in size
Target sequence (P49798 whole entry, looked up): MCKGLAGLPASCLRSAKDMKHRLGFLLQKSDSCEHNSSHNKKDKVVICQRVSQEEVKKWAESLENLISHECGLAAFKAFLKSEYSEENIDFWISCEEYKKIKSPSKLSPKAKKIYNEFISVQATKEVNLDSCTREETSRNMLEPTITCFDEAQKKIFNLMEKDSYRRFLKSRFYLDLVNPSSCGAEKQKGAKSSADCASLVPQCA
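MLSMR compounds (23 nl, pin-transferred) preincubated 10 min at room temperature with a 500nM (2x) first reagent, then RGS4 at 900nM (2x) plus Transcreener GDP mix added; fluorescence polarization (620/688 nm) read before and after 90 min at 30 °C.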
A number is an active result; - = inactive; ? = inconclusive; . = no result given; [ ] = another dose, or the depositor's remark. Only some compounds are listed: those with a hit (about 2.8% of all), similar ones and a draw of the others.

SMILES	PI4K2A inh	D3 antag	LDHA block	D3 ag	pAkt inh	RGS4 inhibitor
CCCc1c(C(=O)N/N=C/C=C/c2ccccc2)nnn1-c1nonc1N	-	-	-	-	-	.
Cc1cc(Cl)c2oc(C(=O)N(C)Cc3nccn3C)c(C)c2c1	-	-67	-	-	-	-
CC(=O)CSc1nsc(SCC(C)=O)c1C#N	-	-69.1	-	-	-	-
COc1cccc(NC(=O)c2ccc3snnc3c2)c1	-	-	-	-	-113%	-
CCc1nc2ccc(C(=O)NCCCN3CCN(c4ccccc4F)CC3)cc2nc1CC	-	-66	-	-	-	-
O=C(Nc1ccc2c(c1)OCO2)c1cc(-c2ccccc2Cl)on1	-	-	-	-	-	-
CC(C)NC(=O)NC(=O)CN(C)Cc1ccccc1	.	.	-	.	.	.
CCCOc1ccc(-c2nc(C#N)c(NCc3ccco3)o2)cc1	.	.	-	.	.	.
C=CCN1CCN(c2nc3c(c(=O)[nH]c(=O)n3C)n2Cc2cc(C)ccc2C)CC1	.	.	-	.	.	.
CCn1c(C)cc(C(=O)CSc2nnc(CN3CCOCC3)n2-c2ccccc2)c1C	.	.	-	.	.	.
CC(C)OCc1ccccc1CNS(=O)(=O)c1ccc(F)c(F)c1	.	.	-	.	.	.
NNc1ccc(Br)c2ccccc12	.	.	-	.	.	.
COCCCNC(=O)C[C@H]1C[C@H](C(=O)N2CCOCC2)[C@@]2(C)c3[nH]c4cc(-c5ccco5)ccc4c3CCN2C1=O	-	-	-	35.0	-	?
COC(=O)CSc1ncnc2c1sc1nc(N3CCOCC3)c3c(c12)CCCC3	-	-	-	-	-	-
CCn1cc([N+](=O)[O-])c(C(=O)N2N=C(c3ccc4ccccc4c3)CC2c2cc(Br)ccc2O)n1 (centres undefined)	-	-61	-	-	-	-
COc1cc(Cl)c(C)cc1NC(=O)c1ccc(-n2cccn2)cc1	.	.	-	.	.	.
COc1ccc(N2CCN(CCNC(=O)Nc3ccc(Cl)cc3)CC2)cc1	-	?	-	-	-	-
CCC(C)NCCCOc1ccc(C)cc1OC (centres undefined)	-	?	-	-	-	-
CCC(C)(C)n1nnnc1CN1CCC(NC(=O)c2ccc(Br)cc2)CC1	-	-	-	-	-	-
C=CCn1c(SCCC(=O)O)nnc1-c1cccs1	-	-	-	-	-	-
Cc1cc(NC(=O)[C@@H]2CCCN2S(=O)(=O)c2ccc3c(c2)OCO3)no1	.	.	-	.	.	.
COc1ccccc1-c1cc(C(F)(F)F)nc(S(=O)(=O)CCCC(=O)NC(C)C)n1	-	-67.4	-	-	-	-
COC(=O)c1ccc(OCCCCN(C)Cc2ccccc2)cc1	-	-	-	-	-	-
Cc1ccc(S(=O)(=O)C(C#N)c2nc3ccccc3nc2NC(C)C)cc1 (centres undefined)	.	.	-	.	.	.
C(=C\c1ccccc1)/CN1CCN(C(c2ccnc3ccccc23)c2nnnn2C2CCCCC2)CC1 (centres undefined)	-	?	-	-	-	.
SMILES	PI4K2A inh	D3 antag	LDHA block	D3 ag	pAkt inh	RGS4 inhibitor
O=C1C2C3C=CC(C3)C2C(=O)N1/N=C/c1ccc(-c2ccccc2[N+](=O)[O-])o1 (centres undefined)	-	-	-	-	-	-
O=C(NCCCN1CCc2ccccc2C1)Nc1ccc(Br)cc1	-	-55	-	-	-	-
N#Cc1c(NCCN)nc(NCc2ccccc2)c2c1CCN(Cc1ccccc1)C2	-	-	-	-	-	-
O=C(O)c1cccc(N2C(=O)/C(=C/c3ccc(SCc4ccc(Cl)cc4)o3)SC2=S)c1	-	-59.2	-	-	-	-
COc1ccccc1N1CCN(CC(=O)NCc2ccc(Cl)cc2)CC1	-	-69.7	-	-	-	-
O=C(O)c1ccccc1C(=O)N1CCN(c2cccc(Cl)c2)CC1	-	-55	-	-	-	-
Cc1cccc(-n2c(SCCC(=O)O)nnc2-c2cccs2)c1C	-	-	-	-	-115%	-
COc1ccc(-c2cc(Nc3ccc(Br)cc3)nc(C)n2)cc1	.	.	-	.	.	.
CCCCNC(=O)O[C@@H]1C[C@@H]2CCN3C(=O)CCC[C@H]([C@H]1CC)[C@H]23	-	-	-	-	-	?
O=C(NCCOc1ccccc1)c1cc(C(=O)NCCOc2ccccc2)cc([N+](=O)[O-])c1	-	-	-45.3	-	-	-
O=C(c1ccc(CN2CCc3ccccc3C2)cc1)N1CCc2ccccc2C1	-	-75.9	-	-	-	-
Cc1cc(N2CCN(C3CCCCC3)CC2)nc2cccc(O)c12	-	-83.9	-	-	-	-
CCCCN(CC)c1ccc(NS(=O)(=O)c2ccc3c(c2)CCCC3)cc1C(=O)O	.	.	-	.	.	.
O=C(OCc1cc(=O)oc2cc(O)ccc12)c1n[nH]c2ccccc12	.	.	-	.	.	.
Cc1cc(NC(=O)c2cccc(C(=O)Nc3cc(C)on3)n2)no1	-	-	-	-	-	-
CN(C)CC(c1ccccc1)c1ccccc1	-	-	-	-	-	-
COc1cc(OC)cc(-c2c(-c3cccs3)c3cc(-c4ccc5c(c4)OCO5)ccc3n2C)c1	-	-	-	-	-	-
Cc1cc(C)n(C(=O)CNc2ccccc2Cl)n1	-	-	-	-	-126.7%	-
Cc1cccc(NC(=S)NCc2cccn2C)c1	-	-	-	-	-	-
Cc1noc(C)c1CSCC(=O)Oc1ccc(N(C)S(=O)(=O)c2ccc(Cl)cc2)cc1	-	-	-	35.8	-	-
OC(COCc1ccccc1)CN1CCc2ccccc2C1 (centres undefined)	-	-65	-	-	-	-
CC1CCN(CCOc2ccc(OCc3ccccc3)cc2)CC1	-	-	-	-	-	-
CCCCNC(=O)COC(=O)c1c2c(nc3ccccc13)/C(=C\c1cccs1)CC2	-	-	-	34.1	-	-
Cn1nnc(NC(=S)NC(=O)c2ccco2)n1	-	-72	-	-	-	-
O=C(COC(=O)c1ccc2c(c1[N+](=O)[O-])C(=O)c1ccccc1C2=O)NC1CC1	-	-64	-	-	-	-
CCC(c1nnnn1C(C)(C)CC)N1CCN(c2ccccc2F)CC1 (centres undefined)	-	-	-	-	-	-
O=C(OCCOCCN=C1NS(=O)(=O)c2ccccc21)c1ccccc1	-	-	-	-	-	-
Cc1onc(-c2ccccc2)c1C(=O)NCc1cccnc1	-	-75.0	-	-	-	-
CCN(CC)CCCN(C(=O)c1ccco1)c1nc(-c2ccc(Cl)cc2)cs1	-	-50	-	-	-	-
